Test systems include SR leukemia; RPMI-8226 leukemia; OVCAR-8 ovarian; OVCAR-5 ovarian; OVCAR-4 ovarian; SK-OV-3 ovarian; IGROV1 ovarian; OVCAR-3 ovarian; HS 578T breast; NCI/ADR-RES ovarian.
Assay in all cases: NCI-60 one-dose screen, 48 h (100 = growth as untreated, 0 = no growth, -100 = all killed)
Common to all, as to settings: 10 µM

Molecules are shown by their SMILES. This is part of a sample that, as a whole, favours compounds with a hit. Of some 83,000 tested, about 20% had one in any assay.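 Results are percent growth after 48 hours of single-concentration exposure. 100 means growth as in untreated cells, lower positive values show inhibition; negative values down to -100 show cell death.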 Values without a mark were called inactive. Calls of active or inactive are those of the source. The calls were made as follows: active = growth percent below 10; inactive = the rest.

As for `CC(=O)Nc1ccc(S(=O)(=O)c2ccnc3cc(Cl)ccc23)cc1`, the growth in the assay with SR leukemia was 83.3%; in the assay with RPMI-8226 leukemia, 72.1%; in the assay with OVCAR-8 ovarian, 73.3%; in the assay with OVCAR-5 ovarian it was 100%; in the assay on OVCAR-4 ovarian, 81.4%; with SK-OV-3 ovarian it was 88%. For the same molecule, the growth with IGROV1 ovarian was 98.2%; in the assay with OVCAR-3 ovarian it was 76%; with HS 578T breast, 85.2%; in the assay with NCI/ADR-RES ovarian, 77.3%.
Take `Cc1ccc(/C=C/C(=O)C(=O)/C=C/c2ccc(C)cc2)cc1`: the growth in the assay on SR leukemia was 68%; in the assay with RPMI-8226 leukemia, 45.2%; in the assay with OVCAR-8 ovarian it was 109%; in the assay with OVCAR-5 ovarian it was 97.8%; in the assay on OVCAR-4 ovarian it was 98.6%; in the assay with SK-OV-3 ovarian, 109%. Moreover, the growth in the assay with IGROV1 ovarian is 94.4%; in the assay with OVCAR-3 ovarian, 112%; with HS 578T breast, 92.6%; with NCI/ADR-RES ovarian, 103%.
Turning to `CNC(=O)c1c(I)c(NC(C)=O)c(I)c(C(=O)O)c1I`, the growth in the assay with SR leukemia is 104%; in the assay on RPMI-8226 leukemia it was 110%; with OVCAR-8 ovarian, 103%; with OVCAR-5 ovarian, 113%; in the assay with OVCAR-4 ovarian it was 111%; with SK-OV-3 ovarian it was 104%. Further, the growth in the assay on IGROV1 ovarian was 115%; in the assay on OVCAR-3 ovarian, 111%; in the assay on HS 578T breast it was 110%; in the assay on NCI/ADR-RES ovarian, 103%.
Turning to `COc1ccc(/C=C2\CCCC3=C2NC(N)=NC3c2ccc(OC)c(OC)c2)cc1OC` (stereo not given), the growth in the assay with SR leukemia was 28.1%; with RPMI-8226 leukemia, 15.2%; in the assay with OVCAR-8 ovarian it was 10.6%; with OVCAR-5 ovarian it was 74.4%; in the assay with OVCAR-4 ovarian it was 53.4%; with SK-OV-3 ovarian, 44.1%. Further, the growth is 57.1% with IGROV1 ovarian, 10.8% in the assay on OVCAR-3 ovarian, 87.9% in the assay on HS 578T breast and 25.1% with NCI/ADR-RES ovarian.
With `CSc1nc2c(c(=O)n1C)CN(Cc1ccccc1)C(=O)CN2`, the growth was -9.52% (active) in the assay with SR leukemia; 109% in the assay with RPMI-8226 leukemia; 106% with OVCAR-8 ovarian; 94.4% with OVCAR-5 ovarian; 91% with OVCAR-4 ovarian; 99% with SK-OV-3 ovarian. Moreover, the growth with IGROV1 ovarian was 97.6%; in the assay on OVCAR-3 ovarian, 98.6%; in the assay with HS 578T breast it was 101%; in the assay on NCI/ADR-RES ovarian it was 85.5%.
Take `COc1cc(/C=C2\CCCC3=C2N=C2SC(C)=CN2C3c2cc(OC)c(OC)c(OC)c2)cc(OC)c1OC` (stereo not given): the growth with SR leukemia was 0.0832% (active); in the assay on RPMI-8226 leukemia it was -17% (active); in the assay on OVCAR-8 ovarian, -9.4% (active); with OVCAR-5 ovarian, -15% (active); with OVCAR-4 ovarian, 39.6%; in the assay on SK-OV-3 ovarian, 19.3%. Besides, the growth in the assay on IGROV1 ovarian is 2.86% (active); in the assay with OVCAR-3 ovarian it was -2.36% (active); with HS 578T breast, 49.9%; in the assay on NCI/ADR-RES ovarian it was 1.74% (active).
For `O=C(N/N=C/c1ccc(Cl)cc1)c1ccc(Cc2n[nH]c(=O)c3cccnc23)cc1`, the growth was 135% in the assay on SR leukemia; 117% with RPMI-8226 leukemia; 100% in the assay on OVCAR-8 ovarian; 99.7% in the assay with OVCAR-5 ovarian; 106% in the assay with OVCAR-4 ovarian; 103% in the assay on SK-OV-3 ovarian. The growth in the assay with IGROV1 ovarian was 102%; with OVCAR-3 ovarian, 106%; in the assay with HS 578T breast, 108%; with NCI/ADR-RES ovarian it was 101%.
Regarding `Cc1cc(C(C#N)c2ccc(Cl)cc2)c(Cl)cc1NC(=O)c1cc(I)cc(I)c1O` (stereo not given), the growth was 27.6% in the assay on SR leukemia; 13.8% with RPMI-8226 leukemia; 53.4% in the assay with OVCAR-8 ovarian; 87.8% in the assay on OVCAR-5 ovarian; 82.6% in the assay with OVCAR-4 ovarian; 85.2% in the assay on SK-OV-3 ovarian. For the same molecule, the growth in the assay on IGROV1 ovarian is 51.7%; in the assay on OVCAR-3 ovarian it was 32.6%; with HS 578T breast, 26%; in the assay with NCI/ADR-RES ovarian, 21.1%.
Consider `O=C(Nc1ccc2c(O)cc(S(=O)(=O)O)cc2c1)c1ccc([N+](=O)[O-])cc1`, for which the growth in the assay with SR leukemia is 60.9%; in the assay with RPMI-8226 leukemia it was 92.9%; with OVCAR-8 ovarian it was 88.9%; in the assay on OVCAR-5 ovarian, 101%; in the assay on OVCAR-4 ovarian it was 103%; in the assay with SK-OV-3 ovarian, 82.7%. Further, the growth with IGROV1 ovarian is 102%; in the assay on OVCAR-3 ovarian, 104%; in the assay on HS 578T breast, 103%; in the assay on NCI/ADR-RES ovarian, 100%.
In the case of `CC(C)=CCC/C(C)=C/CC/C(C)=C/CC/C=C(\C)CC/C=C(\C)CCC(=O)Nc1ccn(C2OC(CO)C(O)C2(F)F)c(=O)n1` (stereo not given), the growth in the assay with SR leukemia is -16.1% (active); with RPMI-8226 leukemia it was 32.1%; with OVCAR-8 ovarian, 19.2%; in the assay with OVCAR-5 ovarian it was 74.6%; in the assay with OVCAR-4 ovarian it was 39.9%; in the assay with SK-OV-3 ovarian, 31%. Besides, the growth was 40% in the assay with IGROV1 ovarian, 40.2% in the assay with OVCAR-3 ovarian, 42.5% with HS 578T breast and 38.8% in the assay on NCI/ADR-RES ovarian.
On to `CCN1CCN(CCC(=O)Nc2cccc(-n3cc(-c4ccncc4)c(-c4ccc(Cl)c(OC)c4)n3)c2)CC1`, for which the growth in the assay on SR leukemia is -12.3% (active); in the assay on RPMI-8226 leukemia, -38.8% (active); in the assay on OVCAR-8 ovarian it was 24.2%; in the assay on OVCAR-5 ovarian, 37.6%; in the assay with OVCAR-4 ovarian, 43.1%; with SK-OV-3 ovarian, 39.2%. Further, the growth in the assay on IGROV1 ovarian is 47.2%; with OVCAR-3 ovarian, 7.41% (active); in the assay with HS 578T breast it was 13.1%; with NCI/ADR-RES ovarian it was 15.2%.

The values are drawn from PubChem BioAssay (NCI).
